# Experimental data: ChEMBL document CHEMBL1961873, “Compounds: GSK PKIS; Assays: Nanosyn kinase panel” (2012)
# Key:
# [1] = target: Rho-associated protein kinase 1 (Homo sapiens) (UniProt Q13464); conditions: at 1 µM;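 note: reported values are mean percent inhibition of ROCK1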
# [2] = target: Rho-associated protein kinase 2 (Homo sapiens) (UniProt O75116); conditions: at 0.1 µM
# [3] = target: Rho-associated protein kinase 2 (Homo sapiens) (UniProt O75116); conditions: at 1 µM
# [4] = target: Ribosomal protein S6 kinase alpha-1 (Homo sapiens) (UniProt Q15418); conditions: at 0.1 µM
# Ribosomal protein S6 kinase alpha-1 (Homo sapiens), sequence (Q15418 whole entry): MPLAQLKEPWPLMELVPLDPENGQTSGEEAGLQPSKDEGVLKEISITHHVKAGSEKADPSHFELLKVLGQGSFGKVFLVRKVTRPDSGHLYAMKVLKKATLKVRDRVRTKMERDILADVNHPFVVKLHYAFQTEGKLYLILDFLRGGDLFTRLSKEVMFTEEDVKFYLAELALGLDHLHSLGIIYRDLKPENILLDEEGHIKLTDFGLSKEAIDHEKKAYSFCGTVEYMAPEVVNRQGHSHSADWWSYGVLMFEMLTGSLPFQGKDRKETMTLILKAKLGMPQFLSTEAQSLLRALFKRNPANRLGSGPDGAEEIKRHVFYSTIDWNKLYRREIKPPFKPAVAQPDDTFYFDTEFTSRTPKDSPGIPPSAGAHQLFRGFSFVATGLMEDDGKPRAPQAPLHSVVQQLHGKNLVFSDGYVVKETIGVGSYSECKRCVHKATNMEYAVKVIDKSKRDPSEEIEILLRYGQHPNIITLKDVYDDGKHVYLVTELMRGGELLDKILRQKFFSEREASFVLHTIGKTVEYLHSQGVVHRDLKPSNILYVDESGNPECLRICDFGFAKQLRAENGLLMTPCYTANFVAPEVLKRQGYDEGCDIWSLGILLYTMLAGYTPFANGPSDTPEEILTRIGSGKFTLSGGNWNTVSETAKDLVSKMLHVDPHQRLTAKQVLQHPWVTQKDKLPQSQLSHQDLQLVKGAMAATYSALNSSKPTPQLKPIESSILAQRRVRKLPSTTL
# [5] = target: Ribosomal protein S6 kinase alpha-1 (Homo sapiens) (UniProt Q15418); conditions: at 1 µM
# [6] = target: Ribosomal protein S6 kinase alpha-3 (Homo sapiens) (UniProt P51812); conditions: at 0.1 µM
# Ribosomal protein S6 kinase alpha-3 (Homo sapiens), sequence (P51812 whole entry): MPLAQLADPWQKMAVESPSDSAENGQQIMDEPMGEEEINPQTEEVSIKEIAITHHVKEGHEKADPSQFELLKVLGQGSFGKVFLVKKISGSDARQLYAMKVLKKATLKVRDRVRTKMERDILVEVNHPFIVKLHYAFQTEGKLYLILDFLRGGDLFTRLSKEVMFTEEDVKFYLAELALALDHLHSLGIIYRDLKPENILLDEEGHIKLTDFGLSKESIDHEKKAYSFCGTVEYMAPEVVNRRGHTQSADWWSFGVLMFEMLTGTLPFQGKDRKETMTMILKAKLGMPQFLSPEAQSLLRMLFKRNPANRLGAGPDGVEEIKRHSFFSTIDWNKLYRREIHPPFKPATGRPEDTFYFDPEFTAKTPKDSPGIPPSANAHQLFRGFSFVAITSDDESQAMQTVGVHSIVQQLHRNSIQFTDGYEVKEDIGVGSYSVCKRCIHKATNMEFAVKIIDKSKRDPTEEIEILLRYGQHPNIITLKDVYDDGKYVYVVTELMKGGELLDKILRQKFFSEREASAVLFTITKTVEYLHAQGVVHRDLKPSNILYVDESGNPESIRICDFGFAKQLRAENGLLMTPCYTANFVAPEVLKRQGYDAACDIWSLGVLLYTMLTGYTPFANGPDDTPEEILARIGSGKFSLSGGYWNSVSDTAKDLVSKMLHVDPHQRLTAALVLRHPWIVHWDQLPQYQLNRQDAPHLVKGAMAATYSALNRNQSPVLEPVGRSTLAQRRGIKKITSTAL
# [7] = target: Ribosomal protein S6 kinase alpha-3 (Homo sapiens) (UniProt P51812); conditions: at 1 µM
# [8] = target: Ribosomal protein S6 kinase alpha-2 (Homo sapiens) (UniProt Q15349); conditions: at 0.1 µM
# Ribosomal protein S6 kinase alpha-2 (Homo sapiens), sequence (Q15349 whole entry): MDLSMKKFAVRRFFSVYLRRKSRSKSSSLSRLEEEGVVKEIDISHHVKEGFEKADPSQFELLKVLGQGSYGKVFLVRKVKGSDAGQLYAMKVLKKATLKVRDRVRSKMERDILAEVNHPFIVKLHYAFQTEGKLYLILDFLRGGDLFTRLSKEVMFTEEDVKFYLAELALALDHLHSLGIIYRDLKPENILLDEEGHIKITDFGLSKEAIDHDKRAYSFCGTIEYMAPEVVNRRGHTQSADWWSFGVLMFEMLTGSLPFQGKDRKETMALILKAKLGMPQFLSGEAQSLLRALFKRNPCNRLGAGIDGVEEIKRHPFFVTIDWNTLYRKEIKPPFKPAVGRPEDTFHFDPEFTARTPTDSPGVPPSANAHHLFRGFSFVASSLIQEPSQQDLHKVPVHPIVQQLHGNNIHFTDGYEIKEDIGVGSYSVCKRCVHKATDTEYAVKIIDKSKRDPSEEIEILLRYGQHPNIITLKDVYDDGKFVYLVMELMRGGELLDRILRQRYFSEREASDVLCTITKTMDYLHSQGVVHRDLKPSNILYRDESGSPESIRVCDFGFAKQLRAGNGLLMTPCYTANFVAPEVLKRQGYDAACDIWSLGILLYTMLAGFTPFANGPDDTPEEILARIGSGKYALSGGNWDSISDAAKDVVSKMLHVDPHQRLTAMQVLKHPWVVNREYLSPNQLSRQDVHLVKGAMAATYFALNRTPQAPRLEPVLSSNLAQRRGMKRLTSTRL
# [9] = target: Ribosomal protein S6 kinase alpha-2 (Homo sapiens) (UniProt Q15349); conditions: at 1 µM
# [10] = target: Ribosomal protein S6 kinase alpha-6 (Homo sapiens) (UniProt Q9UK32); conditions: at 0.1 µM
# Ribosomal protein S6 kinase alpha-6 (Homo sapiens), sequence (Q9UK32 whole entry): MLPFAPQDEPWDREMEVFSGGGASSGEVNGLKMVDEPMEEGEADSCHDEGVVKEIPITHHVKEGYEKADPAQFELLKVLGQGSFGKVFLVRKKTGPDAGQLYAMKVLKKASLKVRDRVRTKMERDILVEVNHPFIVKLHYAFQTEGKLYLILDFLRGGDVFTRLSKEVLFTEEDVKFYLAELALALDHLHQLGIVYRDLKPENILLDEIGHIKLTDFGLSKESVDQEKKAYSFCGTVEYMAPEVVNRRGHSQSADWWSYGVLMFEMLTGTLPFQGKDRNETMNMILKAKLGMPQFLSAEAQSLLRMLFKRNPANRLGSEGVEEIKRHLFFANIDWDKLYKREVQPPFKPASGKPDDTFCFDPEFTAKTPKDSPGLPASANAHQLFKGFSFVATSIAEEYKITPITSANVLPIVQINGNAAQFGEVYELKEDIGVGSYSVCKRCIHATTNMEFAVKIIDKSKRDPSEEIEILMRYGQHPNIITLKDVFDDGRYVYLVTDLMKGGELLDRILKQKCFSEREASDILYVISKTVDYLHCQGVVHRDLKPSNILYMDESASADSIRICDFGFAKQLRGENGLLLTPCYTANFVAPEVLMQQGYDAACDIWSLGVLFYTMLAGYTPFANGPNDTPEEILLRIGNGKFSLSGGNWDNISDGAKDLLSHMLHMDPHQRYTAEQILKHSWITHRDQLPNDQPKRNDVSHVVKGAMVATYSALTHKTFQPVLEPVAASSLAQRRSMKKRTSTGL
# [11] = target: Ribosomal protein S6 kinase alpha-6 (Homo sapiens) (UniProt Q9UK32); conditions: at 1 µM
# [12] = target: T1, Serine/threonine-protein kinase Sgk1 (Homo sapiens) (UniProt O00141); conditions: at 0.1 µM
# T1 sequence (whole entry): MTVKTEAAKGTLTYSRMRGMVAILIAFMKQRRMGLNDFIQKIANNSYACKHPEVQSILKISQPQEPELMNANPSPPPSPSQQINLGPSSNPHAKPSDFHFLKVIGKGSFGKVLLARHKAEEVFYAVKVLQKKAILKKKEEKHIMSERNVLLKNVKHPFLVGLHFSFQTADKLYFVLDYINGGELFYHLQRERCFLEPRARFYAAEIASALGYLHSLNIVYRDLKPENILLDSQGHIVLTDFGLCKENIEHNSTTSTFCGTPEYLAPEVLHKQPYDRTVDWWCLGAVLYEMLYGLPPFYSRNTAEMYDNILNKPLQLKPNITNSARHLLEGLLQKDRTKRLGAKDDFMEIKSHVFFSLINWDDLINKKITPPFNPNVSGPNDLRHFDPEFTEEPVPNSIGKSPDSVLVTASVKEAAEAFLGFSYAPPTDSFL
# [13] = target: T1, Serine/threonine-protein kinase Sgk1 (Homo sapiens); conditions: at 1 µM
# [14] = target: T2, Serine/threonine-protein kinase Sgk2 (Homo sapiens) (UniProt Q9HBY8); conditions: at 0.1 µM
# T2 sequence (whole entry): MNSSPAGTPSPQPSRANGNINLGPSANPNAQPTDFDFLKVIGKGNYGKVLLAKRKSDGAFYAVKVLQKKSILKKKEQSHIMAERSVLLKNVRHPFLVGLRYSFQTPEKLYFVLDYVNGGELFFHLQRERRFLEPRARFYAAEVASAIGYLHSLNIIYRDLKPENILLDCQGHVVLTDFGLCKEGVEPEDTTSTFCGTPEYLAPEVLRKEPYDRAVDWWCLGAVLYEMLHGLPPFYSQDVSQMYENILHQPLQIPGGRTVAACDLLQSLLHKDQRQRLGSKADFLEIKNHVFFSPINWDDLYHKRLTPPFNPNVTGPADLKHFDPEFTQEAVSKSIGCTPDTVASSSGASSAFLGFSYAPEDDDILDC
# [15] = target: T3, Serine/threonine-protein kinase Sgk3 (Homo sapiens) (UniProt Q96BR1); conditions: at 0.1 µM
# T3 sequence (whole entry): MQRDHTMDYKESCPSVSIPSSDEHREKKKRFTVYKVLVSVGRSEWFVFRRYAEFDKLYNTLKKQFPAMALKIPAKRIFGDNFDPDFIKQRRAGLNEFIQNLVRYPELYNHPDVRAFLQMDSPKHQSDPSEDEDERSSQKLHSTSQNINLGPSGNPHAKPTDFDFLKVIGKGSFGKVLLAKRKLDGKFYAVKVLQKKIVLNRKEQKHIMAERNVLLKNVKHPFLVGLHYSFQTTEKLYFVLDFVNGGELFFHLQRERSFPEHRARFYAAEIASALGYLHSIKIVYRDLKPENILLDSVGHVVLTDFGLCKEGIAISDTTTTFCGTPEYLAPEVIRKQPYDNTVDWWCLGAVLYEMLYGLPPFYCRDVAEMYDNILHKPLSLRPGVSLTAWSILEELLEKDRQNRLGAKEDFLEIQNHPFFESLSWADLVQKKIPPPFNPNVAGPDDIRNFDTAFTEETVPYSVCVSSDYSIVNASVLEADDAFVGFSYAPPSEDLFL
# [16] = target: T3, Serine/threonine-protein kinase Sgk3 (Homo sapiens); conditions: at 1 µM
# [17] = target: 5'-AMP-activated protein kinase catalytic subunit alpha-1 (Homo sapiens) (UniProt Q13131); conditions: at 0.1 µM
# 5'-AMP-activated protein kinase catalytic subunit alpha-1 (Homo sapiens), sequence (Q13131 whole entry, looked up): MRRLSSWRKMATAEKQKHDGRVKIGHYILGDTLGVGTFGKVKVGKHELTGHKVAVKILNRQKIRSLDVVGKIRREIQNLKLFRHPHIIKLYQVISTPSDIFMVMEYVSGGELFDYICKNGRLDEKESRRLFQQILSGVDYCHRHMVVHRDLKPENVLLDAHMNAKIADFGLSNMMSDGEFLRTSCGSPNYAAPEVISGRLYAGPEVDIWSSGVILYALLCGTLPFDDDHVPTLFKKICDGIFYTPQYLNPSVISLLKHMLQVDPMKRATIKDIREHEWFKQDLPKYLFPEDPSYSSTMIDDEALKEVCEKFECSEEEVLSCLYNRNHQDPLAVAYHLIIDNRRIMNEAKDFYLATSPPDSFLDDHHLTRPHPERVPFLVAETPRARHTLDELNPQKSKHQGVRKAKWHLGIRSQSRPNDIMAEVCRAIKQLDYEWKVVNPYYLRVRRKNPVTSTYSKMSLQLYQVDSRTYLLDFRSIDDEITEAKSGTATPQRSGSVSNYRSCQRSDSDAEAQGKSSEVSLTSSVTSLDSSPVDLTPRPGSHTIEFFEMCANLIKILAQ
# [18] = target: 5'-AMP-activated protein kinase catalytic subunit alpha-1 (Homo sapiens) (UniProt Q13131); conditions: at 1 µM
# [19] = target: 5'-AMP-activated protein kinase catalytic subunit alpha-2 (Homo sapiens) (UniProt P54646); conditions: at 0.1 µM;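 note: mean inhibition measured on the AMPK complex of alpha2, beta1 and gamma1 subunits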
# [20] = target: T2, Serine/threonine-protein kinase Sgk2 (Homo sapiens); conditions: at 1 µM
# Rho-associated protein kinase 2 (Homo sapiens), sequence (O75116 whole entry, looked up): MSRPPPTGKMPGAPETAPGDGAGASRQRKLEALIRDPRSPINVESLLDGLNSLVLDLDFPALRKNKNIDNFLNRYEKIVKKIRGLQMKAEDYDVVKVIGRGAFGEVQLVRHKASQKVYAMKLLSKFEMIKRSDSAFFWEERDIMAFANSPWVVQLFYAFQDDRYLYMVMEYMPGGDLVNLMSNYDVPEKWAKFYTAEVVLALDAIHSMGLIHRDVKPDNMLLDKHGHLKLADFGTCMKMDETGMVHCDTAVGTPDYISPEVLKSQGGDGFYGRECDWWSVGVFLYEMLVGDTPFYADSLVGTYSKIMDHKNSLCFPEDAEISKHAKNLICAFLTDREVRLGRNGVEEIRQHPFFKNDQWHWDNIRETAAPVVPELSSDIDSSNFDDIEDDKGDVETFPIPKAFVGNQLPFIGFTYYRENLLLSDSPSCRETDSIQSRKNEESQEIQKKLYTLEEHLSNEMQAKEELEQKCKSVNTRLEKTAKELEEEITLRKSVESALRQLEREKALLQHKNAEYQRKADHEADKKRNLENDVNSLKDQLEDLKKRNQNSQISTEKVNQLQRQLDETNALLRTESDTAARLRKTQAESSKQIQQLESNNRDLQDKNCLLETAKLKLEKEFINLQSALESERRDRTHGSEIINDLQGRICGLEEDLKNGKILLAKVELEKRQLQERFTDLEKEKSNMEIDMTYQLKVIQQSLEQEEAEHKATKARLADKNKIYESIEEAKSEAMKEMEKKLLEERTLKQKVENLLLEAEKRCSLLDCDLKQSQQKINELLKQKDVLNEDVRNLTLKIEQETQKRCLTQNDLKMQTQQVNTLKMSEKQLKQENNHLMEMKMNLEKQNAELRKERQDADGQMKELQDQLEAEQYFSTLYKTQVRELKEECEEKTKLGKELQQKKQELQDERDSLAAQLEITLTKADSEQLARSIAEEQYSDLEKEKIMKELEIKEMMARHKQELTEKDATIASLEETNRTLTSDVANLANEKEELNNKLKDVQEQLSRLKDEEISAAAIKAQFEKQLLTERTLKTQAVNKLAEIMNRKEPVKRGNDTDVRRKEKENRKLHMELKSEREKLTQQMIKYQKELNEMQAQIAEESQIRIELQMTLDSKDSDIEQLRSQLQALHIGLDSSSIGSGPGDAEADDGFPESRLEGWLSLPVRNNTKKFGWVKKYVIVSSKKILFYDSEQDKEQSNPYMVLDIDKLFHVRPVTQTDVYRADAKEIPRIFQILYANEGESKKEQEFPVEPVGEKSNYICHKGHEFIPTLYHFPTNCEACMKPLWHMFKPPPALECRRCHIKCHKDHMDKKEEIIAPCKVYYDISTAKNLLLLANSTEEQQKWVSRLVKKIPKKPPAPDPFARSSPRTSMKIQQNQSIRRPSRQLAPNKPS
SMILES,inhibition [1],inhibition [2],inhibition [3],inhibition [4],inhibition [5],inhibition [6],inhibition [7],inhibition [8],inhibition [9],inhibition [10],inhibition [11],inhibition [12],inhibition [13],inhibition [14],inhibition [15],inhibition [16],inhibition [17],inhibition [18],inhibition [19],inhibition [20]
NCc1ccc(-c2nc(-c3ccc(Cl)c(O)c3)c(-c3ccncc3)[nH]2)cc1,2.17%,-0.88%,0.95%,-0.63%,1.3%,-1.01%,-1.09%,0.29%,1.53%,0.47%,0.03%,0.62%,0.21%,0.15%,-0.56%,-0.81%,0.17%,-1.38%,-2.35%,
CS(=O)(=O)CCNCc1ccc(-c2ccc3ncnc(Nc4ccc(OCc5ccccc5)c(Cl)c4)c3c2)o1,3.86%,1.28%,5.61%,0.36%,2.7%,-1.21%,1.51%,1.08%,2.7%,-0.67%,0.49%,0.96%,1.58%,2.63%,-0.5%,1.84%,-1.82%,-0.45%,3.82%,0.46%
CCn1c(-c2nonc2N)nc2cncc(C(=O)N3CCNCC3)c21,,3.45%,4.33%,1.84%,3.1%,0.8%,-0.05%,3.17%,3.01%,1.32%,2.55%,1.92%,4.77%,3.56%,5.25%,6.39%,3.24%,4.88%,8.15%,4.56%
CS(=O)(=O)Nc1ccc(N/C=C2\C(=O)Nc3ccccc32)cc1,1.4%,-0.88%,1.99%,1.8%,9.64%,1.88%,9.89%,0.85%,13.8%,0.95%,11%,0.01%,12.3%,-2.1%,-3.12%,-0.79%,0.57%,12%,-0.35%,1.93%
O=C1NC(=O)C(c2cccc(Cl)c2)=C1Nc1ccc(O)c(Cl)c1,0.49%,-0.28%,-2.05%,1.2%,7.59%,1.93%,14.1%,3.16%,19.8%,3.63%,21.5%,2.17%,0.01%,0.49%,-0.12%,-0.88%,1.08%,8.5%,0.44%,3.67%
Cc1cccc(-c2n[nH]cc2-c2ccc3ncccc3n2)n1,-0.22%,0.72%,-0.18%,-0.36%,0.1%,1.16%,1.24%,0.29%,1.84%,0.98%,1.71%,0.86%,1.34%,0.23%,0.78%,-0.02%,1.82%,0.12%,0.85%,0.54%
c1cnn2ncc(-c3ccnc(Nc4ccc5c(c4)OCCO5)n3)c2c1,9.73%,4.95%,19.1%,2.62%,7.26%,0.94%,4.28%,2.89%,4.85%,3.28%,9.17%,2.25%,7.34%,6.82%,2.27%,-0.29%,4.61%,11.6%,1.53%,1.72%
